Source: ChEMBL document CHEMBL4513216, “Probing the Open Global Health Chemical Diversity Library for Multistage-Active Starting Points for Next-Generation Antimalarials” (ACS Infect Dis, 2020)
Hit rate of the full screen: of about 69,000 compounds, about 8,600 (12%) showed an effect of 50% or more. This is one part of a sample in which strong results are shown more often than they occur.

system: Plasmodium berghei; test: Screen against P. berghei liver stage (PbLuc), transformed with Luciferase, at 10uM; assay type: functional, HepG2; details: tested at 10 uM

SMILES	INHIBITION [%]
CN1C(Cn2cccn2)C[C@@H]2CN(Cc3nccs3)CC[C@@H]21 (some centres not stated)	20.4
OC1CCN(Cc2ccc(CNc3ncc(Cl)cc3F)cc2)CC1	63.7
CN(CCc1ccncc1)C(=O)C1CSCN1C(=O)CC(C)(C)C (configuration not stated)	-23.8
Cc1csc(C2(NC(=O)NCCN3CCOCC3)CCC2)n1	47.4
NC(=O)c1csc(C(=O)N2CCCCC2Cn2cccn2)c1 (configuration not stated)	17.8
NC(=O)c1ccc(NC(=O)c2ccncc2Cl)cn1	13.8
Cc1noc(C)c1CN1CCC2(CC1)CC(Oc1cccnc1)C2	30.5
CCc1noc(CNCC2CCCN2c2cccnn2)n1 (configuration not stated)	19.5
Cc1ncc2c(n1)CCN(C(C(N)=O)c1ccccc1)C2 (configuration not stated)	-4.4
O=C1CC[C@@H](C(=O)N2CCc3[nH]nc(COc4cccc(Cl)c4)c3C2)N1	52.6
COC(=O)c1ccoc1CN(C1CC1)C1CCS(=O)(=O)C1 (configuration not stated)	42.8
Cc1nc2[nH]cc(C(=O)N3CCCCC3c3ccc(F)cc3)c(=O)n2n1 (configuration not stated)	57.1
Cc1cnn(C2CCCN(C(=O)c3ccc(NC4CC4)nc3)C2)c1 (configuration not stated)	-22.9
CC(=O)N1CCCC2(CCN(C(=O)c3ccc(Cl)c(C(F)(F)F)c3)C2)C1 (configuration not stated)	32.2
O=C(c1ccccn1)N1CCC(Oc2cccnc2)CC1	-10.4
Cc1ccc(-c2ncc(C(=O)NCCS(N)(=O)=O)s2)c(C)c1	-37.3
c1cncc(CN2CCCn3nnc(CN4CCCC4)c3C2)c1	-19.8
OC1CCN(c2ccnc(NCCc3ccccc3Cl)n2)CC1	39.1
Cc1cc(C)n(CC2CN(CCOc3cccc(C#N)c3)CCO2)n1 (configuration not stated)	20.6
COc1c(C2CCCN2C(=O)c2cnc[nH]2)c(C)nn1C (configuration not stated)	29.2
Cc1cncc(Oc2ccc(CN)cc2)n1	60.5
Cc1cccc(C)c1OCCCN1CCC(n2cncn2)CC1	-49.5

SMILES	INHIBITION [%]
CC1(C)OC(=O)N(CCCOc2ccc(F)cc2)C1=O	10.7
CCn1c(CC2CCN(C(=O)c3cc(CC(C)C)on3)CC2)n[nH]c1=O	51.7
CN1CCCCC[C@@H]2[C@@H]1[C@H](c1ccccc1)CN2C(=O)c1cccnc1	47.2
CCc1nnc(CN(C)C[C@@H]2CCCN3CCCC[C@H]23)o1	5.46
NC(=O)C1(c2cnccn2)CCCN1Cc1ccncc1 (configuration not stated)	72.3
O=C(CN1CCCCC1Cn1cncn1)Nc1ccncc1 (configuration not stated)	23.2
CN(C)C(=O)c1cccnc1SCc1ccccc1C#N	1.61
c1ccc(CN2CCCC(CNc3ncnc4c3CCNCC4)C2)cc1 (configuration not stated)	45
FC1(F)CCN(c2ccccc2)CC12CCN(c1ncccn1)C2 (configuration not stated)	-15.3
O=S(=O)(Cc1ccc(F)cc1)NCc1nnc2n1CCC2	68.9
Cc1cc(CN2CC[C@H]3C[C@H](C)O[C@@H]3C2)no1	34.1
O=C(c1cnccn1)N(CCO)Cc1cc(Br)ccc1F	-7.81
COc1ccccc1N1CCN(C(=O)CSC(C)C)C(C)C1 (configuration not stated)	17.6
Cc1ccc(CN2CCCn3c(nc(CN4CCCC4)cc3=O)C2)s1	43.2
N[C@H]1CN(C(=O)CCCc2ccc(F)cc2)C[C@@H]1C1CC1	25.1
O=C(c1ccc[nH]1)N1CCCC1c1nc(-c2ccccc2)n[nH]1 (configuration not stated)	-1.76
CC(=O)NC(C)C(=O)Nc1ccc(OCc2cccc(F)c2)cc1C (configuration not stated)	26.5
Cc1ccc(CCNC(=O)Cn2nc(C)n(Cc3ccccc3)c2=O)o1	13.6
COC(=O)c1ccoc1CN(C)Cc1cc(OC)c(OC)cc1C	7.43
CS(=O)(=O)N1CCC2(CC1)CC(NCc1ccco1)c1ccccc12 (configuration not stated)	66.6
CN(C)C(=O)[C@H]1CCS(=O)(=O)[C@@H]2CN(c3ncccn3)C[C@H]12	61.1
C[C@H]1CN(C(=O)c2cscn2)C[C@@]12CCN(c1ccsc1)C2=O	47.4

SMILES	INHIBITION [%]
O=C(CC1CC1)N[C@@H]1CN(C(=O)c2cccs2)C[C@@H]2CCCO[C@@H]21	53.9
O=C(c1cc(C2CC2)no1)N1C[C@@H]2CC[C@H]1CN(Cc1ccccn1)C2	5.87
CCC(=O)N1CCc2nc(N3CCOCC3)nc(N(C)C)c2CC1	45.2
CCc1nnc(C(C)N2CCN(CCC(=O)NC3CC3)CC2)o1 (configuration not stated)	33.1
CN(Cc1ccccn1)CC1CCCN1c1cccnn1 (configuration not stated)	-8.11
N[C@H]1CN(CCOc2ccc(F)cc2)C[C@@H]1C1CC1	27.6
COc1ccc(-c2c(C)nn3c(=N)c(C#N)n[nH]c23)cc1OC	85
Cc1ccsc1CN(Cc1ncccc1C(=O)O)C1CC1	31.9
CCCc1cc(=O)[nH]c(SCc2ccccn2)n1	3.93
O=C(c1ccncn1)N1CCC[C@]2(C[C@@H](OCc3ccccn3)CO2)C1	43.9
CCOC(=O)C1CCN(c2cc(C(=O)N3CCCCC3)nc(C)n2)CC1	9.52
CCCC(=O)NCCc1nc(N(C)C)ncc1-c1ccncc1	1.2
CCn1nc(C)c2nc(C(C)C)nc(NCCCn3cccn3)c21	50.7
c1ccc(-c2nnc(C3CCCN(CC4CCCCC4)C3)o2)nc1 (configuration not stated)	7.52
CCc1cc(N2CC(N3CCCCC3C)C2)n2nccc2n1 (configuration not stated)	12.8
O=S(=O)(NCc1ccc(S(=O)(=O)N2CCCC2)s1)c1cc(Cl)ccc1Cl	3.48
COc1cccc(CN(C)C(=O)CN2CCN(c3nccs3)CC2)c1	60.4
CC[C@@H](CO)Nc1cc(-c2cn[nH]c2)ncn1	50.1
COCCn1c(=O)n(C)c(=O)c2ccc(C3CCC(CN)CC3)nc21 (configuration not stated)	36.1
COc1ccc(-c2nc(C(=O)NCC3CCOC3)cs2)cc1OC (configuration not stated)	34.7
CCOc1cccc(CNc2cnn(CC(C)C)c2CC)c1	39.5
c1cnc(-c2cnc(N3CCSCC3)nc2C2CC2)cn1	64.3

SMILES	INHIBITION [%]
CC(C)CCN1C(=O)C2(NC(=O)c3ccccc3O2)c2ccccc21 (configuration not stated)	55.1
Cc1ccc(CN2CCC3(CCCC(=O)N3)CC2)s1	-24.5
O=C(NCCCn1cccn1)c1nnc2ccccc2n1	37.9
Cc1ccc(C(=O)N(C)CCOc2ccccc2F)c(=O)[nH]1	-10.3
CCc1nc(CNc2ccc(F)cc2I)no1	-58.5
O=C(NCCc1ccccc1)N1CC[C@@H]2CNS(=O)(=O)[C@@H]2CC1	23.1
CS(=O)(=O)CCCN(CCc1cccc(F)c1)C1CC1	-22.3
Cc1nc(N)ccc1CC1COc2ccccc2C1 (configuration not stated)	-27.9
COc1c(CNCc2ccc(C(=O)N3CCCC3)cc2)c(C)nn1C	64.9
CN1CCN(Cc2ccc(-c3ccc4[nH]ccc4c3)nc2)CC1	27.5
O=C1[C@H]2CN(C(=O)[C@H]3CCCO3)C[C@H]2CN1CCN1CCCC1	1.34
Cn1cnc(S(=O)(=O)N2CCCC2c2ccnc3nccn23)c1 (configuration not stated)	23.84
CC(C)(O)CN1CCN(C(=O)c2sccc2C#N)CC1	54.4
CNC(=O)C1(CCCc2ccncc2)CCCCN1 (configuration not stated)	-4.51
O=C(Cc1ccc2c(c1)CCC2)N1CCN(c2cnccn2)CC1	-46.4
O=C(O)c1c[nH]c2cc(NS(=O)(=O)c3ccc(Cl)cc3F)ccc12	-2.19
CCOc1cccc(CNc2cncc(-n3cccn3)n2)c1	31.6
NC(=O)c1ccc(OCCCN2CCC3(CC2)OCCCC3O)cc1 (configuration not stated)	47.6
O=C(NC1CCC2(CCC(=O)N2CC2CC2)CC1)c1cnccn1 (configuration not stated)	-40.5
O=C(CCc1ccsc1)NCC1CCN(C2CC2)C1 (configuration not stated)	22.8
CCN(CCn1cccn1)C(=O)CN1C(=O)OC[C@@H]1C(C)C	64.5
COC(=O)c1sccc1S(=O)(=O)N1CCC(Oc2ncccc2Cl)CC1	38.5

SMILES	INHIBITION [%]
Cc1cc(C)n(CCCNC(=O)C2CCCO2)n1 (configuration not stated)	6.09
NCC(=O)N1CCC2(CC1)CN(C(=O)Cc1ccc(Cl)cc1)CCO2	-26.3
Cc1cc(=O)[nH]c(SCC(=O)N(C)CC2Cc3ccccc3CN2C)n1 (configuration not stated)	50.2
O=C(c1c[nH]cn1)N1CCC(F)(F)C2(CCN(c3ncccn3)C2)C1 (configuration not stated)	2.41
CC(C)c1nnc2n1CCN(c1nn3cc(C(C)(C)C)nc3s1)C2	-34.6
O=C(CN1CCOC(Cn2cccn2)C1)Nc1cccnc1 (configuration not stated)	10.7
Cc1cc(C)c(C(=O)NCCNc2ncnc3ccccc23)c(=O)[nH]1	-21.6
COCCNC(=O)c1nnn(Cc2ccccc2)c1OC	19.3
O=C(c1cnn2cccnc12)N1CCCC(n2ccnc2)C1 (configuration not stated)	2.3
Cc1ncsc1CN1CCC2(CC1)CC(=O)N(Cc1ccc(Cl)cc1)C2	-16
O=C(CN1CCC(c2ccnn2CCO)CC1)NCc1cccs1	10.8
CNC(=O)Cn1c(-c2ccco2)nn(-c2ccccc2OC)c1=O	59.5
Cc1nn(C)c(C)c1-c1ccc(=O)n(C(C)C(=O)NCc2ccco2)n1 (configuration not stated)	15.7
NC1(c2nc(-c3ccccc3)cc(=O)[nH]2)CCCCC1	-10.1
Cc1ccc(-c2cc(CNC(=O)NC3CCCCNC3=O)on2)cc1 (configuration not stated)	-22.1
CN(C)S(=O)(=O)N1C[C@H]2CC[C@@H](C1)N(Cc1ccc(F)c(F)c1)C2	0.825
CCOC(=O)CNC(=O)c1cccnc1Sc1cc(OC)ccc1OC	3.58
O=C(N1CCCC1)N1Cc2nccn2CC(Cn2ncccc2=O)C1 (configuration not stated)	32.2
Cc1nc(C2CCCN(C(=O)c3cccc4c3OCO4)C2)sc1C (configuration not stated)	40
